From PubChem BioAssay (NCATS)
Inconclusive results are not listed. Values without a mark were called inactive. Calls follow the shape of the dose curve; as a rule, active = well fitted inhibition curve with a large enough effect; inconclusive = small, poorly fitted or top-dose-only effect; inactive = flat fitted curve, though single readings scatter.

biological target: Calcium and integrin-binding protein 1 (Homo sapiens) (UniProt Q99828); experiment: Primary qHTS for Identification of Calcium Integrin Binding Protein 1 (CIB1) Competitor (AID 1508620); conditions: CIB1-GST / FITC-alphaIIb peptide fluorescence polarization; series mostly up to 114 µM; activity change, negative = inhibition: at the top concentration;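 also: GST tagged CIB1 binding a fluorescein labelled alphaIIb integrin peptide tracer; top concentration of the series differs between compounds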
Sequence (Q99828 whole entry, looked up): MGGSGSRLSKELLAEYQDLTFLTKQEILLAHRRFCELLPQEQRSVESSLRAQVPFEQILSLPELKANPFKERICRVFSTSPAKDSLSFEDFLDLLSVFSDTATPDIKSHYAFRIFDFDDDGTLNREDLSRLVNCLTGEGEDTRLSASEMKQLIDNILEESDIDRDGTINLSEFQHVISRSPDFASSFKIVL
Procedure, shortened: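 Fluorescence polarization competition: CIB1-GST (1 uM final) preincubated with compound 15 min at room temperature, then FITC-labeled alphaIIb peptide (100 nM final) added for another 15 min. Polarization read at Ex 480/Em 540.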
% is scaled to controls: 0 for no effect and ±100 for the full control effect.

First: Cc1cn([C@H]2C[C@H](N[S+](=O)([O-])Cc3ccccc3)[C@@H](CO)O2)c(=O)[nH]c1=O
Second: CCCCN1C(=O)c2ccccc2C1=O
The “activity change, negative = inhibition” value of the first is lower: 2.77% for the first, 3.16% for the second.

Compared with NC(=O)C1CCN(c2nc(-c3cccc(C(F)(F)F)c3)cs2)CC1, Cc1ccnc(NC(=S)N2CCN(c3cccc(C(F)(F)F)n3)CC2)c1 is lower in “activity change, negative = inhibition” value: 3.18% for the first, -8.56% for the second.

Going from Cc1cnc(-c2ccccc2C(C)O)nc1NCc1ccc(-c2cccnc2)cc1 (centres undefined) to FC(F)(F)c1ccc(-c2ccc(CNc3nc(-c4ccccc4C(F)(F)F)nc4ccccc34)cc2)cn1, the “activity change, negative = inhibition” value rises from -11.9% to 3.69%.

Going from CC(C)(C)N=Cc1c(-c2ccccc2)no[n+]1[O-] to CC(=O)Nc1ccc(OC2=NS(=O)(=O)c3ccccc32)cc1, the “activity change, negative = inhibition” value rises from 0.344% to 6.15%.

First: Cc1cc(C)nc(NC(=S)N2CCN(c3cccc(Cl)c3Cl)CC2)c1
Second: Cc1cc(C)nc(NC(=S)N2CCN(c3cc(Cl)c(Cl)cc3Cl)CC2)c1
The “activity change, negative = inhibition” value of the first is higher: -6.81% for the first, -8.14% for the second.

Going from Cc1ccc(OCCn2c(CCNC(=O)CCc3ccc(N)cc3)nc3ccccc32)cc1 to Cc1ccc(OCCn2c(CCNC(=O)c3ccccc3C)nc3ccccc32)cc1, the “activity change, negative = inhibition” value rises from 2.44% to 11.2%.

First: O=S(=O)(c1ccc2c(c1)OCCO2)N1CCN(S(=O)(=O)c2cccs2)CC1
Second: COc1ccnc(NC(=S)N2CCN(c3cccc(C(F)(F)F)n3)CC2)c1
The “activity change, negative = inhibition” value of the first is lower: -2.71% for the first, 4.68% for the second.

First: CC(=O)Nc1sc2c(c1-c1ccc(C)cc1)CCNC2
Second: Cc1ccc(-c2ccc(=O)n(CC(=O)N(C)C3CCCCCC3)n2)cc1
The “activity change, negative = inhibition” value of the first is higher: 7.75% for the first, -0.875% for the second.

First: Cc1ccc(C[C@H](C(=O)O)N2C(=O)c3ccc(C(=O)O)cc3C2=O)c(C)c1
Second: CCCCN(C)C(=O)Cn1nc(-c2cccc(C)c2)ccc1=O
The “activity change, negative = inhibition” value of the first is lower: -1.39% for the first, -0.981% for the second.

First: O=C1c2ccccc2NC(c2ccc(-c3cccc(Cl)c3)o2)N1O (centres undefined)
Second: COc1ccc(C2Nc3ccccc3C(=O)N2Cc2ccccc2)cc1COc1ccc(C#N)cc1 (centres undefined)
The “activity change, negative = inhibition” value of the first is lower: -13.2% for the first, 4.59% for the second.

Compared with Cc1c(Cl)cccc1NS(=O)(=O)c1cc2c(cc1F)NC(=O)CC2, Cc1ccc(NS(=O)(=O)c2cc3c(cc2N(C)CCN(C)C)NC(=O)CC3)cc1C is higher in “activity change, negative = inhibition” value: -2.03% for the first, 3.27% for the second.

First: CN(C)c1ccc2c(=O)n3nc(Nc4ccc5c(c4)CCC5)sc3nc2c1
Second: O=C1CCCC2=C1C1(CCSC1)N=C(Nc1nc3ccccc3o1)N2 (centres undefined)
The “activity change, negative = inhibition” value of the first is higher: -4.24% for the first, -24.2% for the second.

First: Cc1cc(C)n2ncc(C(=O)Nc3ccc(Cl)c(Cl)c3)c2n1
Second: O=C(Cc1nnc(-c2nc3ccccc3[nH]2)o1)Nc1cc(C(F)(F)F)ccc1Cl
The “activity change, negative = inhibition” value of the first is higher: 6.27% for the first, -0.3% for the second.

First: O=[S+]([O-])(Nc1ccc(-c2ccccc2)cc1)c1ccc(NCc2ccc(Cl)cc2O)cc1
Second: Cc1cc(N[S+](=O)([O-])c2ccc(NC(=O)Cc3ccc(F)c(C(F)(F)F)c3)cc2)no1
The “activity change, negative = inhibition” value of the first is higher: -0.284% for the first, -10.4% for the second.

Compared with c1nc(NCCc2cnc[nH]2)c2cc(-c3ccoc3)ccc2n1, Cc1noc(C)c1-c1ccc2ncnc(NCc3ccc(F)cc3)c2c1 is lower in “activity change, negative = inhibition” value: 8.29% for the first, 1.07% for the second.

Compared with COc1cc(-c2ccc3ncnc(NCc4nc(C)cs4)c3c2)cc(OC)c1OC, COc1ccc(-c2nc3ccccc3c(=O)n2Cc2ccco2)cc1COc1ccc(NC(C)=O)cc1 is lower in “activity change, negative = inhibition” value: -5.4% for the first, -10.3% for the second.

Compared with O=C(Cn1nc(-c2ccc(C(F)(F)F)cc2)ccc1=O)NCCc1ccccc1, Cc1cc2c(s1)c(C=O)c(C(=O)NCc1ccccc1F)n2C is lower in “activity change, negative = inhibition” value: 3.07% for the first, -2.6% for the second.

Going from O=C(NC1CCCc2c1cnn2-c1ccc(F)cc1F)c1cnon1 (centres undefined) to Nc1ncc(-c2cccc(-c3nn4c(=O)cc(N5CCNCC5)nc4s3)c2)cn1, the “activity change, negative = inhibition” value rises from -2.39% to 1.79%.

Going from CC(=O)N1CCN(C(=S)Nc2cc(C)ccn2)CC1 to O=C1CCCC2=C1C(c1[nH]ncc1Cl)N=C(Nc1nc3cc([S+](=O)([O-])N4CCOCC4)ccc3o1)N2 (centres undefined), the “activity change, negative = inhibition” value rises from -6.92% to -6.32%.

For COc1cc(OC)c(C(CC(=O)N2CC(C)CC(C)C2)c2ccc3c(c2)OCO3)c(OC)c1 (centres undefined), the “activity change, negative = inhibition” value was -2.11% [at 228 µM].
